This note sets out measurements from publication PMC11006913.

Substitutions are numbered along the chain they refer to.

Experiment in all cases: PBM; 200 nM protein, PBS
Common to all, as to conditions: dsDNA, one strand shown

The target in assay [1] is T1, PAX4 (Homo sapiens, UniProt O43316 9-242, R200K).
T1 sequence: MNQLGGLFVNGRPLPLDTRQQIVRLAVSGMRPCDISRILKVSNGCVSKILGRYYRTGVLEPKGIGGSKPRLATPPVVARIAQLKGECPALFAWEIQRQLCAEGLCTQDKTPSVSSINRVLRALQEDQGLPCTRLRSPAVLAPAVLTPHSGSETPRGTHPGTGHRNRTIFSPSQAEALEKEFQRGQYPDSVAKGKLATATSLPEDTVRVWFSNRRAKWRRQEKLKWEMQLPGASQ

For assay [2], the target named is T2, PAX4 (Homo sapiens, UniProt O43316 9-242, F177Y).
T2 sequence: T1 sequence with F169Y, K192R

In assay [3] the target is T3, PAX4 (Homo sapiens, UniProt O43316 9-242, R227W).
T3 sequence: T1 sequence with K192R, R219W

The target of assay [4] is PRRX1 (Homo sapiens, UniProt P54821 80-166, F113S).
PRRX1 (Homo sapiens, UniProt P54821 80-166, F113S), sequence (P54821 80-166 F113S): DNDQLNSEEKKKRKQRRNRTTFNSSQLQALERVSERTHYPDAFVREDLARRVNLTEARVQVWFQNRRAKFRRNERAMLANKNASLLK
The target of assay [5] is HOXA2 (Homo sapiens, UniProt O43364 129-215, R185T).
HOXA2 (Homo sapiens, UniProt O43364 129-215, R185T), sequence (O43364 129-215 R185T): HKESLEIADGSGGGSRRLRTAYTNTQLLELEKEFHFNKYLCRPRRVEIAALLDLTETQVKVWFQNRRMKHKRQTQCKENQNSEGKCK
Assay [6] deals with HOXA2 (Homo sapiens, UniProt O43364 129-215, R185K).
HOXA2 (Homo sapiens, UniProt O43364 129-215, R185K), sequence (O43364 129-215 R185K): as the sequence (O43364 129-215 R185T) above, with T57K counted along it
Assay [7] has as its target HOXA2 (Homo sapiens, UniProt O43364 129-215, Y150S).
Assay [8] addresses PRRX1 (Homo sapiens, UniProt P54821 80-166).
Assay [9] deals with HOXA2 (Homo sapiens, UniProt O43364 129-215).
HOXA2 (Homo sapiens, UniProt O43364 129-215), sequence (O43364 129-215): as the sequence (O43364 129-215 R185T) above, with T57R counted along it
The target of assay [10] is PROP1 (Homo sapiens, UniProt O75360 56-141).
PROP1 (Homo sapiens, UniProt O75360 56-141), sequence (O75360 56-141): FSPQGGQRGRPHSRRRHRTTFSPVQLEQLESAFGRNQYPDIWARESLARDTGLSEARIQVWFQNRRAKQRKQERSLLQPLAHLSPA
In assay [11] the target is PROP1 (Homo sapiens, UniProt O75360 56-141, R99H).
PROP1 (Homo sapiens, UniProt O75360 56-141, R99H), sequence (O75360 56-141 R99H): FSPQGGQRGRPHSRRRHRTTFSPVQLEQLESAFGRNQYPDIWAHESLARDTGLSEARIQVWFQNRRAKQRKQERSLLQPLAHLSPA
For assay [12], the target named is PROP1 (Homo sapiens, UniProt O75360 56-141, F88S).
PROP1 (Homo sapiens, UniProt O75360 56-141, F88S), sequence (O75360 56-141 F88S): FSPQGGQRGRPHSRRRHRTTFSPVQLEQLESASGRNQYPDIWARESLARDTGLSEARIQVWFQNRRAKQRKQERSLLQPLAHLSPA
Assay [13] addresses MSX2 (Homo sapiens, UniProt P35548 130-214, R199I).
The next assay has as its target SHOX (Homo sapiens, UniProt O15266 103-189, R173C).
Assay [14] has as its target ALX3 (Homo sapiens, UniProt O95076 139-225, L168V).
Assay [15] concerns the target T4, NKX2-6 (Homo sapiens, UniProt A6NCS4 118-204).
T4 sequence: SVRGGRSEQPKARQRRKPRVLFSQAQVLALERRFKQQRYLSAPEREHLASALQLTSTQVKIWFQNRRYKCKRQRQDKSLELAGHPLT

Assay [16] concerns the target T5, NKX2-6 (Homo sapiens, UniProt A6NCS4 118-204, F151L).
T5 sequence: T4 sequence with F34L

In another assay the target is PITX2 (Homo sapiens, UniProt Q99697 72-157).
In assay [17] the target is ALX1 (Homo sapiens, UniProt Q15699 118-204, L144V).
ALX1 (Homo sapiens, UniProt Q15699 118-204, L144V), sequence (Q15699 118-204 L144V): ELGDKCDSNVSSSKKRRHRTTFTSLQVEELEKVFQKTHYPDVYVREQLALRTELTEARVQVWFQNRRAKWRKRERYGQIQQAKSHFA
The target of assay [18] is ALX3 (Homo sapiens, UniProt O95076 139-225, N203Q).
ALX3 (Homo sapiens, UniProt O95076 139-225, N203Q), sequence (O95076 139-225 N203Q): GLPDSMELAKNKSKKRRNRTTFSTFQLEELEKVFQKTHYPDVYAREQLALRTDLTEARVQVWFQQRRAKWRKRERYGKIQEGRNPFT
Assay [19] concerns the target ALX1 (Homo sapiens, UniProt Q15699 118-204, L144R).
Assay [20] addresses ALX3 (Homo sapiens, UniProt O95076 139-225).
The target of assay [21] is ALX3 (Homo sapiens, UniProt O95076 139-225, L168Q).
ALX3 (Homo sapiens, UniProt O95076 139-225, L168Q), sequence (O95076 139-225 L168Q): as the sequence (O95076 139-225 N203Q) above, with L30Q, Q65N counted along it
Assay [22] concerns the target ALX1 (Homo sapiens, UniProt Q15699 118-204).
Assay [23] deals with ALX3 (Homo sapiens, UniProt O95076 139-225, N203S).
ALX3 (Homo sapiens, UniProt O95076 139-225, N203S), sequence (O95076 139-225 N203S): as the sequence (O95076 139-225 N203Q) above, with Q65S counted along it
Assay [24] has as its target MSX2 (Homo sapiens, UniProt P35548 130-214).
For assay [25], the target named is MSX2 (Homo sapiens, UniProt P35548 130-214, F161Y).
MSX2 (Homo sapiens, UniProt P35548 130-214, F161Y), sequence (P35548 130-214 F161Y): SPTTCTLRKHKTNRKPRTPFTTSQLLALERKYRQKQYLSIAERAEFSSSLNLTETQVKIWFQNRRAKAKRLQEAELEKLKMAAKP

PRRX1 (Homo sapiens, UniProt P54821 80-166), sequence (P54821 80-166): as the sequence (P54821 80-166 F113S) above, with S34F counted along it
ALX3 (Homo sapiens, UniProt O95076 139-225, L168V), sequence (O95076 139-225 L168V): as the sequence (O95076 139-225 N203Q) above, with L30V, Q65N counted along it
MSX2 (Homo sapiens, UniProt P35548 130-214, R199I), sequence (P35548 130-214 R199I): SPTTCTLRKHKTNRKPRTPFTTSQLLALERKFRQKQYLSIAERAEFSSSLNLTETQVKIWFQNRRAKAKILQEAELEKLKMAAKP
HOXA2 (Homo sapiens, UniProt O43364 129-215, Y150S), sequence (O43364 129-215 Y150S): as the sequence (O43364 129-215 R185T) above, with Y22S, T57R counted along it
ALX1 (Homo sapiens, UniProt Q15699 118-204), sequence (Q15699 118-204): as the sequence (Q15699 118-204 L144V) above, with V27L counted along it
SHOX, sequence (O15266 103-189 R173C): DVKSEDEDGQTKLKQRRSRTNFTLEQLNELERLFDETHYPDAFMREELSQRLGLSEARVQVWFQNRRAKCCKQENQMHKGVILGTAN
ALX3 (Homo sapiens, UniProt O95076 139-225), sequence (O95076 139-225): as the sequence (O95076 139-225 N203Q) above, with Q65N counted along it
ALX1 (Homo sapiens, UniProt Q15699 118-204, L144R), sequence (Q15699 118-204 L144R): as the sequence (Q15699 118-204 L144V) above, with V27R counted along it
MSX2 (Homo sapiens, UniProt P35548 130-214), sequence (P35548 130-214): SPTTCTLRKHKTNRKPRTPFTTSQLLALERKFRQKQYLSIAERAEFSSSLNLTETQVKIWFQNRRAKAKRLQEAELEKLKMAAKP

Regarding ATAATGCG, the binding signal with PAX4 [1] was 11.6 upbm affinity estimate (log intensity, higher = more binding, comparable within an allelic series); with PAX4 [2], 10.9 upbm affinity estimate (log intensity, higher = more binding, comparable within an allelic series); with PAX4 [3], 10.9 upbm affinity estimate (log intensity, higher = more binding, comparable within an allelic series).
Take ACGCCGGA: the binding signal is 9.29 upbm affinity estimate (log intensity, higher = more binding, comparable within an allelic series) in the assay with PRRX1 [4]; 7.08 upbm affinity estimate (log intensity, higher = more binding, comparable within an allelic series) with HOXA2 [5]; 10.3 upbm affinity estimate (log intensity, higher = more binding, comparable within an allelic series) with HOXA2 [6]; 10.5 upbm affinity estimate (log intensity, higher = more binding, comparable within an allelic series) in the assay with HOXA2 [7]; 9.34 upbm affinity estimate (log intensity, higher = more binding, comparable within an allelic series) with PRRX1 [8]; 7.28 upbm affinity estimate (log intensity, higher = more binding, comparable within an allelic series) with HOXA2 [9].
With GAGCGGCC, the binding signal with PRRX1 [4] was 9.25 upbm affinity estimate (log intensity, higher = more binding, comparable within an allelic series); with PROP1 [10], 6.83 upbm affinity estimate (log intensity, higher = more binding, comparable within an allelic series); with PROP1 [11], 6.8 upbm affinity estimate (log intensity, higher = more binding, comparable within an allelic series); in the assay with PROP1 [12], 6.52 upbm affinity estimate (log intensity, higher = more binding, comparable within an allelic series); in the assay with PRRX1 [8], 9.59 upbm affinity estimate (log intensity, higher = more binding, comparable within an allelic series).
AATTATAG: the binding signal was 11.2 upbm affinity estimate (log intensity, higher = more binding, comparable within an allelic series) with PRRX1 [4]; 12.2 upbm affinity estimate (log intensity, higher = more binding, comparable within an allelic series) in the assay with MSX2 [13]; 9.23 upbm affinity estimate (log intensity, higher = more binding, comparable within an allelic series) with SHOX; 9.73 upbm affinity estimate (log intensity, higher = more binding, comparable within an allelic series) with ALX3 [14]; 10.9 upbm affinity estimate (log intensity, higher = more binding, comparable within an allelic series) with PAX4 [3].
AGACGAGC: the binding signal with PRRX1 [4] is 9.44 upbm affinity estimate (log intensity, higher = more binding, comparable within an allelic series); with NKX2-6 [15], 9.38 upbm affinity estimate (log intensity, higher = more binding, comparable within an allelic series); with NKX2-6 [16], 9.3 upbm affinity estimate (log intensity, higher = more binding, comparable within an allelic series); in the assay with PRRX1 [8], 9.6 upbm affinity estimate (log intensity, higher = more binding, comparable within an allelic series).
On to CGGAACCG, for which the binding signal with PRRX1 [4] was 9.35 upbm affinity estimate (log intensity, higher = more binding, comparable within an allelic series); in the assay with PITX2 it was 7.68 upbm affinity estimate (log intensity, higher = more binding, comparable within an allelic series); in the assay with PRRX1 [8], 9.26 upbm affinity estimate (log intensity, higher = more binding, comparable within an allelic series).
As for ACCGAGGG, the binding signal is 8.94 upbm affinity estimate (log intensity, higher = more binding, comparable within an allelic series) with PRRX1 [4]; 6.46 upbm affinity estimate (log intensity, higher = more binding, comparable within an allelic series) with ALX1 [17]; 7.64 upbm affinity estimate (log intensity, higher = more binding, comparable within an allelic series) in the assay with ALX3 [18]; 6.47 upbm affinity estimate (log intensity, higher = more binding, comparable within an allelic series) in the assay with ALX1 [19]; 7.78 upbm affinity estimate (log intensity, higher = more binding, comparable within an allelic series) with ALX3 [20]; 7.65 upbm affinity estimate (log intensity, higher = more binding, comparable within an allelic series) with ALX3 [21]. Further, the binding signal with ALX3 [14] is 7.64 upbm affinity estimate (log intensity, higher = more binding, comparable within an allelic series); in the assay with ALX1 [22] it was 6.38 upbm affinity estimate (log intensity, higher = more binding, comparable within an allelic series); in the assay with ALX3 [23], 7.63 upbm affinity estimate (log intensity, higher = more binding, comparable within an allelic series); with PRRX1 [8], 9.32 upbm affinity estimate (log intensity, higher = more binding, comparable within an allelic series).
With CTTAATCA, the binding signal was 10.9 upbm affinity estimate (log intensity, higher = more binding, comparable within an allelic series) in the assay with PRRX1 [4]; 10.5 upbm affinity estimate (log intensity, higher = more binding, comparable within an allelic series) in the assay with PROP1 [10]; 9.83 upbm affinity estimate (log intensity, higher = more binding, comparable within an allelic series) in the assay with PROP1 [11]; 7.41 upbm affinity estimate (log intensity, higher = more binding, comparable within an allelic series) with PROP1 [12]; 13 upbm affinity estimate (log intensity, higher = more binding, comparable within an allelic series) in the assay with PRRX1 [8].
As to ACAGTCGG, the binding signal in the assay with PRRX1 [4] is 9.61 upbm affinity estimate (log intensity, higher = more binding, comparable within an allelic series); with PRRX1 [8], 9.49 upbm affinity estimate (log intensity, higher = more binding, comparable within an allelic series).
For ACCCCGGG, the binding signal is 9.35 upbm affinity estimate (log intensity, higher = more binding, comparable within an allelic series) with PRRX1 [4]; 9.55 upbm affinity estimate (log intensity, higher = more binding, comparable within an allelic series) with MSX2 [13]; 9.62 upbm affinity estimate (log intensity, higher = more binding, comparable within an allelic series) in the assay with MSX2 [24]; 9.67 upbm affinity estimate (log intensity, higher = more binding, comparable within an allelic series) with MSX2 [25]; 9.33 upbm affinity estimate (log intensity, higher = more binding, comparable within an allelic series) with PRRX1 [8].
